Our source for the outcome and AC50 values is PubChem BioAssay (EPA / NIEHS).

“And” between values parts separate entries of the source, which are not always exact repeats. Equal entries are not always repeated. Results filed as inconclusive are left out. The source made the active and inactive calls. Rule for the calls, unless noted: active = hit-call score of the fitted dose curve at least 0.9, where 1 is the maximum; inactive = score below 0.9.

One may read the AC50 as the concentration at which the activity in the assay is half-maximal.

The nature of the first experiment: CCTE_Shafer_MEA_acute_LDH: CCTE's Lactate Dehydrogenase Assay for Cytotoxicity in the Neural Acute Assay, Shafer Lab (AID 2284086; active = hit-call score of the fitted dose curve at least 0.9, where 1 is the maximum;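 note: active means LDH release rises above DMSO vehicle level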).
Conditions: not given
The essentials: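 Medium from rat cortical neuron MEA cultures sampled right after the 40 min compound-exposure recording; released LDH measured by absorbance at 490 nm. Analyzed as signal gain relative to DMSO.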
For `ClC1=C(Cl)[C@]2(Cl)[C@@H]3[C@@H]4C[C@@H]([C@H]5O[C@@H]45)[C@@H]3[C@@]1(Cl)C2(Cl)Cl`, the compound was called inactive.

Consider `ClC1=C(Cl)[C@]2(Cl)[C@@H]3[C@@H](Cl)[C@H]4O[C@H]4[C@@H]3C1(Cl)C2(Cl)Cl`, for which the outcome was inactive.

Turning to `CC#Cc1cc(C)nc(Nc2ccccc2)n1`, the result was inactive.

Consider `CN(C)CCO`, for which the compound was called inactive.

As for `C=CC(N)=O`, the compound was classed as inactive.

Consider `CO/C=C(/C(=O)OC)c1ccccc1COc1cccc(C(F)(F)F)n1`, for which the result was inactive.

Regarding `CCC(C)c1cc([N+](=O)[O-])cc([N+](=O)[O-])c1O` (stereo unspecified), the compound was called inactive.

With `CC(C)C(=O)OCC(C)(C)C(OC(=O)C(C)C)C(C)C` (stereo unspecified), the compound was classed as inactive.

Take `O=C(O)C(F)(F)C(F)(F)C(F)(F)C(F)(F)C(F)(F)F`: the result was inactive.

With `COc1ccc(O)c(C(C)(C)C)c1`, the compound was classed as inactive.

For `CCSC(=O)N(CC)C1CCCCC1`, the outcome was inactive.

For the compound `ClC(Cl)=C(c1ccc(Cl)cc1)c1ccc(Cl)cc1`, the compound was called inactive.

Take `CCC(C)(CC)c1cc(NC(=O)c2c(OC)cccc2OC)on1`: the result was inactive.

As for `CCCCCCCCCC[N+](C)(C)CCCCCCCCCC`, the AC50 was 31.3 µM (active).

Another experiment is described as follows: CCTE_Shafer_MEA_dev_mutual_information_norm: CCTE's Neural Network Formation Assay for Mutual Information Normalization, Shafer Lab (AID 2284091).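 For AC50: mutual information between electrodes summarised as area under curve across four recording days; potency is for a decrease in mutual information relative to DMSO.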
Conditions: not given
The essentials: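 Developing rat cortical networks on 16-electrode MEA wells are treated throughout formation (DIV 0–12). Shared electrode information is recorded four times, converted to area-under-curve, and fitted for decreases against DMSO vehicle.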
For the compound `Clc1ccc(C(c2ccccc2Cl)C(Cl)(Cl)Cl)cc1` (stereo unspecified), the AC50 was 0.0113 µM (active).

Regarding `ClC1=C(Cl)[C@]2(Cl)[C@@H]3[C@@H]4C[C@@H]([C@H]5O[C@@H]45)[C@@H]3[C@@]1(Cl)C2(Cl)Cl`, the AC50 is 15 µM (active).

Turning to `ClC1=C(Cl)[C@]2(Cl)[C@@H]3[C@@H](Cl)[C@H]4O[C@H]4[C@@H]3C1(Cl)C2(Cl)Cl`, the result was inactive.

With `C=CC(N)=O`, the compound was classed as inactive.

Regarding `CO/C=C(/C(=O)OC)c1ccccc1COc1cccc(C(F)(F)F)n1`, the AC50 is 183 nM (active) and 312 nM (active).

`O=C(O)C(F)(F)C(F)(F)C(F)(F)C(F)(F)C(F)(F)F`: the compound was called inactive.

`COc1ccc(O)c(C(C)(C)C)c1`: the result was inactive.

For `O=S(=O)(O)C(F)(F)C(F)(F)C(F)(F)C(F)(F)F`, the compound was called inactive.

As to `CCOP(=S)(OCC)SCSC(C)(C)C`, the AC50 was 23.4 µM (active) and 21.7 µM (active).

Regarding `ClC(Cl)=C(c1ccc(Cl)cc1)c1ccc(Cl)cc1`, the AC50 was 2.19 µM (active).

A further experiment in a line: CCTE_Shafer_MEA_dev_correlation_coefficient_mean: CCTE's Neural Network Formation Assay for Mean Correlation Coefficient, Shafer Lab (AID 2284093).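 For AC50: well mean pairwise spike train correlation integrated as AUC over recording days 5 to 12; potency fitted for loss of correlation relative to DMSO vehicle wells.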
Conditions: not given
The essentials: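 Spontaneous activity recorded on days 5, 7, 9 and 12 post-plating; pairwise spike correlations are averaged across active electrodes and collapsed to an area-under-curve. Rat cortical cultures are dosed from plating through 12 days, with compound renewed at media changes.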
Turning to `Clc1ccc(C(c2ccccc2Cl)C(Cl)(Cl)Cl)cc1` (stereo unspecified), the AC50 was 0.199 µM (active).

`ClC1=C(Cl)[C@]2(Cl)[C@@H]3[C@@H]4C[C@@H]([C@H]5O[C@@H]45)[C@@H]3[C@@]1(Cl)C2(Cl)Cl`: the AC50 was 23.6 µM (active).

As to `ClC1=C(Cl)[C@]2(Cl)[C@@H]3[C@@H](Cl)[C@H]4O[C@H]4[C@@H]3C1(Cl)C2(Cl)Cl`, the AC50 was 27.5 µM (active).

For the compound `C=CC(N)=O`, the outcome was inactive.

On to `CO/C=C(/C(=O)OC)c1ccccc1COc1cccc(C(F)(F)F)n1`, for which the AC50 is 244 nM (active) and 459 nM (active).

For the compound `O=C(O)C(F)(F)C(F)(F)C(F)(F)C(F)(F)C(F)(F)F`, the compound was called inactive.

For `COc1ccc(O)c(C(C)(C)C)c1`, the call was inactive.

As to `O=S(=O)(O)C(F)(F)C(F)(F)C(F)(F)C(F)(F)F`, the result was inactive.

Turning to `CCOP(=S)(OCC)SCSC(C)(C)C`, the AC50 is 23.3 µM (active) and 24.2 µM (active).

With `ClC(Cl)=C(c1ccc(Cl)cc1)c1ccc(Cl)cc1`, the AC50 is 3.9 µM (active).

A further experiment can be described thus: UKN2_HCS_IMR90_neural_migration: University of Konstanz (UKN) Leist Lab Neural Crest Cell Migration Assay in human induced IMR90 Pluripotent Stem Cells (UKN2) (AID 2284204). The following applies: actives raise or lower the signal. Here is the method:
UKN2_HCS_IMR90 is a cell-based, multiplexed-readout assay screening for neural crest cell migration and cell viability that uses IMR90 (neural crest cells differentiated from iPSC), a human embryo cell line, with measurements taken at […] after chemical dosing in a microplate: 96-well plate. UKN2, also known as cMINC, is an assay that uses IMR90 cells (neural crest cells differentiated from iPSC) as a model of neural crest cell migration. 24 hr after cell seeding, cell migration was initiated and proceeded for 24 hr. Then, chemical was applied, and after 24 hr of exposure migration and viability were assessed using high-content imaging of cells stained with calcein-AM and Hoechst H-33342.UKN2_HCS_IMR90_neural_migration is an assay component measured from the UKN2_HCS_IMR90 assay. It is designed to make measurements of neural crest cell migration, a form of morphology reporter, as detected with Fluorescence intensity signals by HCS Fluorescent Imaging.The assay endpoint UKN2_HCS_IMR90_neural_migration was analyzed with bidirectional fitting relative to DMSO as the negative control and baseline of activity. Using a type of morphology reporter, gain or loss-of-signal activity can be used to understand developmental effects. To generalize the intended target to other relatable targets, this assay endpoint is annotated to the neurodevelopment intended target family, where the subfamily is neural crest cell migration.
The wells are coated with PLO/laminin/fibronectin. Then, silicone stoppers are placed into the wells of a 96-well plate. Cells are seeded around the stoppers and allowed to attach for 24 hours. Day 0: The silicone stoppers are removed and the medium is replaced with pre-warmed, fresh N2-S medium containing the cytokines EGF and FGF. Cells are allowed to migrate into the cell free area. Day 1: 25 ul of the 5x concentrated toxicants are added to the wells. The cells plus toxicants are incubated for 24 h. Day 2: Cells are stained with calcein-AM and Hoechst (H-33342) for 30 min before imaging with a high content imaging microscope. Quantification of migration and viability is done by high content imaging analysis.
Consider `CO/C=C(/C(=O)OC)c1ccccc1COc1cccc(C(F)(F)F)n1`, for which the compound was called inactive.

Consider `O=S(=O)(O)C(F)(F)C(F)(F)C(F)(F)C(F)(F)F`, for which the call was inactive.

With `CCOP(=S)(OCC)SCSC(C)(C)C`, the outcome was inactive.

The nature of another experiment: IUF_NPC1b_proliferation_BrdU_72hr: Leibniz Research Institute for Environmental Medicine (IUF) 72-hour Neural Progenitor Cell Bromodeoxyuridine (BrdU) Proliferation Assay (NPC1b) (AID 2284207).
Conditions: not given
The essentials: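 Proliferation of primary human neural progenitor cells: 72 h compound treatment at 37C, 5% CO2, pH 7.2-7.6, in EGF/FGF-containing medium. Readout is BrdU uptake (last 16 h) by chemiluminescent ELISA, normalised to DMSO.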
Take `C=CC(N)=O`: the call was inactive.

Consider `CO/C=C(/C(=O)OC)c1ccccc1COc1cccc(C(F)(F)F)n1`, for which the compound was classed as inactive.

On to `O=S(=O)(O)C(F)(F)C(F)(F)C(F)(F)C(F)(F)F`, for which the call was inactive.

Turning to `CCOP(=S)(OCC)SCSC(C)(C)C`, the call was inactive.
